Records with an inconclusive call do not appear. The source made the active and inactive calls. Calls come from the whole dose curve; as a rule, active = well fitted cell-killing curve with a large enough effect in the repeat runs; inconclusive = weak or mixed curves, or effect the other way; inactive = no such curve, though single readings can be large or run the other way.
Assay: qHTS assay to identify small molecule antagonists of the progesterone receptor (PR) signaling pathway - cell viability counter screen (AID 1346798); note: nearly all actives have a fitted effect of over 50% in size
Conditions: PR-UAS-bla HEK293T viability, CellTiter-Glo luminescence, 16 h; series mostly up to 92.4 µM
From the text: National Center for Advancing Translational Sciences [NCATS]
NIH Chemical Genomics Center [NCGC]
U.S. Environmental Protection Agency [EPA]
National Institutes of Environmental Health Sciences [NIEHS]
National Toxicology Program [NTP]
U.S. Food and Drug Administration [FDA]
Progesterone receptor (PR), a nuclear hormone receptor, plays an important role in development, metabolic homeostasis and reproduction. It is activated by the steroid hormone progesterone. Endocrine disrupting chemicals (EDCs) and their interactions with steroid hormone receptors like PR causes disruption of normal endocrine function. To identify the compounds that inhibit PR signaling, a PR-UAS-bla GripTite cell line i.e. PR-UAS-bla HEK293T (Invitrogen, Carlsbad, CA, USA) containing a beta-lactamase reporter gene under the control of an UAS response element was used to screen Tox21 10K compound library. The cytotoxicity of the Tox21 compound library against the PR-bla cell line was tested in parallel by measuring the cell viability using CellTiter-Glo assay in the same wells.
Tox21 Assay Protocol Summary:
PR-UAS-bla HEK293T cells were dispensed at 3,000 cells/4 uL of assay medium containing 2% charcoal stripped FBS per well into black wall/clear-bottom 1536-well plates using a Multidrop Combi (ThermoFisher Scientific, Waltham, MA) dispenser. After the assay plates were incubated at a 37C and 5% CO2 for 4 hr, 23 nL of compounds dissolved in DMSO, positive controls or DMSO only was transferred to the assay plate by a Pintool station (Kalypsys, San Diego, CA), followed by addition of 1 uL of R5020 in assay medium using a Flying Reagent Dispenser (FRD, Aurora Discovery, San Diego, CA). The plates were incubated at 37C and 5% CO2 for 16 hr. Then 1 uL of LiveBLAzer B/G FRET substrate was added using a Flying Reagent Dispenser, the plates were incubated at room temperature for 2 hours, and fluorescence intensity was measured by an Envision plate reader (PerkinElmer, Shelton, CT). For cell viability readout that measures cytotoxicity, 4 uL/well of CellTiter-Glo reagent was added into the assay plates using a FRD. After 30 min incubation at room temperature, the luminescence intensity in the plates was measured using a ViewLux (PerkinElmer) plate reader.
With `CCC(C)OC(C)CC` (stereo not given) the outcome was “inactive”.
With `CCN(CC)CCN` the outcome was “inactive”.
For `CCCCCCCCCCCCCBr`, the outcome was “inactive”.
In the case of `CC(C)Nc1ccccc1`, the outcome is reported as “inactive”.
With `Fc1ccccc1` the outcome was “inactive”.
In the case of `CC12CCC(C1)C(C)(C)C2O` (stereo not given), the outcome is reported as “inactive”.
In the case of `COc1ccc2c(c1)c1c3n2CCN(C)C3=NCC1`, the outcome is reported as “inactive”.
For `CC(C)C1OCCN1CCOC(=O)NCCCCCCNC(=O)OCCN1CCOC1C(C)C` (stereo not given), the outcome was “inactive”.
In the case of `O=[N+]([O-])c1c(Cl)cc(Cl)cc1Cl`, the outcome is reported as “inactive”.
In the case of `CCCC(=O)OC/C=C(\C)CCC=C(C)C`, the outcome is reported as “inactive”.
For `CC(=O)O[C@H]1C[C@@H]2CC[C@@]1(C)C2(C)C`, the outcome was “inactive”.
For `C/C(CC(C)C)=N\O`, the outcome was “inactive”.
For `OCCN1CCOCC1`, the outcome was “inactive”.
In the case of `CC(=O)c1cc(C)oc1C`, the outcome is reported as “inactive”.
With `CNCCS(=O)(=O)O` the outcome was “inactive”.
In the case of `CN(C)CCCCl`, the outcome is reported as “inactive”.
For `O=C[O][Al]([O]C=O)[O]C=O`, the outcome was “inactive”.
With `CN(C)CCOC(=O)C(c1ccccc1)C1(O)CCCC1` (stereo not given) the outcome was “inactive”.
In the case of `COC(=O)CCCCC(=O)O`, the outcome is reported as “inactive”.
With `Cn1nnc2c(C(N)=O)ncn2c1=O` the outcome was “inactive”.
In the case of `C=CCSSCCC`, the outcome is reported as “inactive”.
With `CCc1occc(=O)c1O` the outcome was “inactive”.
In the case of `CCCCCCCCCCCCCCC(=O)NC(CO)CCCCCCCCCCCCCC` (stereo not given), the outcome is reported as “inactive”.
In the case of `CC(CO)(CO)CO`, the outcome is reported as “inactive”.
For `CCOC(CN1CCN(CC(C)C(=O)c2ccccc2)CC1)c1ccccc1` (stereo not given), the activity change, negative = cytotoxicity was 27.5% [at 18.9 µM] (inactive).
In the case of `O=C(O)CCCCCC(=O)O`, the outcome is reported as “inactive”.
In the case of `CN(C)C(C)(C)CO`, the outcome is reported as “inactive”.
For `N#Cc1ccccc1O`, the outcome was “inactive”.
For `CC(=O)OC(C)=O`, the outcome was “inactive”.
With `CC(=O)O[Si](C)(OC(C)=O)OC(C)=O` the outcome was “inactive”.
In the case of `C=Cc1ccc(C(C)(C)C)cc1`, the outcome is reported as “inactive”.
For `CC(=O)OC1CCCCC1C(C)(C)C` (stereo not given), the outcome was “inactive”.
In the case of `CC(=O)O[C@@H]1CC2CCC1(C)C2(C)C` (stereo not given in full), the outcome is reported as “inactive”.
In the case of `CC(=O)C(C)O` (stereo not given), the outcome is reported as “inactive”.
With `CCCCSCCCC` the outcome was “inactive”.
For `Cc1ccc(N)cc1S(=O)(=O)O`, the outcome was “inactive”.
In the case of `CC(Oc1cc(Cl)ccc1Cl)C(=O)O` (stereo not given), the outcome is reported as “inactive”.
For `CCOCCOCC`, the outcome was “inactive”.
With `[O]=[Mo](=[O])=[O]` the activity change, negative = cytotoxicity was 2.8% [at 18.9 µM] (inactive).
With `CCCCCc1cccc(=O)o1` the outcome was “inactive”.

Reference: PubChem BioAssay (Tox21)
% is set by controls: 0 for no effect and ±100 for the full control effect.
